Source: PubChem BioAssay (Tox21)
Results filed as inconclusive are left out. Active and inactive are the calls of the source. The call rests on the fitted dose curve.

biological target: Peroxisome proliferator-activated receptor gamma (Homo sapiens) (UniProt P37231); experiment: qHTS assay to identify small molecule antagonists of the peroxisome proliferator-activated receptor gamma (PPARg) signaling pathway (AID 743191); conditions: HEK293H PPARg-UAS-bla, beta-lactamase ratio, antagonist, 17 h; series mostly up to 62.6 µM; further: nearly all actives have a fitted effect of over 30% in size
Sequence (P37231 whole entry, looked up): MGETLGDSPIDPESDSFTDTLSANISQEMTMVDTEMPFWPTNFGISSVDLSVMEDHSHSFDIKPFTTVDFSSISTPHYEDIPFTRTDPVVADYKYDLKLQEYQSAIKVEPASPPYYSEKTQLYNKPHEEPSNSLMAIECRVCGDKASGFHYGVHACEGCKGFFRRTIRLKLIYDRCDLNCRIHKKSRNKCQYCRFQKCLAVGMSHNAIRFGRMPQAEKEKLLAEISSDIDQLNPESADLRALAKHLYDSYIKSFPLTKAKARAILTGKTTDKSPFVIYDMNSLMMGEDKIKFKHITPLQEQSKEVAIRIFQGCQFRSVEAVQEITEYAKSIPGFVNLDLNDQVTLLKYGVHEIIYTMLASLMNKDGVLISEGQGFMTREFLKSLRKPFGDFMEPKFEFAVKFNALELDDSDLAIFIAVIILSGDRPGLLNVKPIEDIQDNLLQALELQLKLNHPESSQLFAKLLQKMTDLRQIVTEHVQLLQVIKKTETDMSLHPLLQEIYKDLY
Description: U.S. Tox21 Program National Center for Advancing Translational Sciences [NCATS] NIH Chemical Genomics Center [NCGC] U.S. Environmental Protection Agency [EPA] National Institutes of Environmental Health Sciences [NIEHS] National Toxicology Program [NTP] U.S. Food and Drug Administration [FDA] Tox21 Assay Overview: The peroxisome proliferator-activated receptors (PPARs) are lipid-activated transcription factors of the nuclear receptor superfamily with three distinct subtypes namely PPAR alpha, PPAR delta (also called PPAR beta) and PPAR gamma (PPARg). All these subtypes heterodimerize with Retinoid X receptor (RXR) and these heterodimers regulate transcription of various genes. PPAR-gamma receptor (glitazone receptor) is involved in the regulation of glucose and lipid metabolism. To identify the compounds that inhibit PPAR-gamma signaling, GeneBLAzer PPAR gamma UAS-bla HEK293H cell line (Invitrogen, Carlsbad, CA, USA) containing a beta-lactamase reporter gene under control of an Upstream Activator Sequence (UAS) was used to screen the Tox21 compound library.
Tox21 Assay Protocol Summary: PPARg-bla cells were dispensed at 3000 cells/6uL/well in 1536-well black wall/clear bottom plates using a Multidrop Combi (Thermo Fisher Scientific, Waltham, MA) dispenser. After the assay plates were incubated at 37C and 5% CO2 for 5 h, 23 nL of compounds dissolved in DMSO, positive controls or DMSO only was transferred to the assay plate by a Pintool station (Kalypsys, San Diego, CA). The assay plates were incubated at 37C for 17 h. After 1 uL of LiveBLAzerTM B/G FRET substrate was added using a Bioraptr Flying Reagent Dispenser (FRD) workstation (Beckman Coulter, Indianapolis, IN, USA), the plates were incubated at room temperature for 1 h, and fluorescence intensity was measured by an Envision plate reader (PerkinElmer, Shelton, CT).
On the % scale 0 is the no-effect control and ±100 the full control effect.

Q: With `C[C@@H]1NC(=O)[C@@H](N)CNC(=O)[C@H](C2CCNC(N)=N2)NC(=O)/C(=C/NC(N)=O)NC(=O)[C@H](CNC(=O)C[C@@H](N)CCCN)NC1=O` (stereo not given in full) as the molecule, how does the ratio activity, negative = inhibition read?
A: 0.698% [at 0.55 µM] (inactive)

Q: Which outcome does the source give for `Cc1ccc(S(=O)(=O)NC(=O)NN2CC3CCCC3C2)cc1` (stereo not given) here?
A: inactive

Q: Which outcome does the source give for `CNC(C)=O` here?
A: inactive

Q: `CC(=O)SCC(CC(=O)c1ccc(C)cc1)C(=O)O` (stereo not given) was tested. Which outcome did it give?
A: inactive

Q: `Cc1ccc(NC(N)=O)cc1` was tested. Which outcome did it give?
A: inactive

Q: How did the outcome turn out when `CN(C)c1cc(NC(=O)CNC(C)(C)C)c(O)c2c1C[C@H]1C[C@H]3[C@H](N(C)C)C(=O)C(C(N)=O)=C(O)[C@@]3(O)C(=O)C1=C2O` was run?
A: inactive

Q: How did the outcome turn out when `CCCCCCC(=O)c1ccccc1` was run?
A: inactive

Q: Which outcome does the source give for `CCCCNCC` here?
A: inactive

Q: `O=Cc1ccc(C(=O)O)cc1` was tested. Which outcome did it give?
A: inactive

Q: For `NNC(=O)CCCCC(=O)NN`, which outcome is on record?
A: inactive

Q: With `CCO[Si](CC(C)C)(OCC)OCC` as the molecule, how does the outcome read?
A: inactive

Q: For `Cc1ccc(N)nc1`, which outcome is on record?
A: inactive

Q: For `CC(C)C[P+](C)(CC(C)C)CC(C)C`, which outcome is on record?
A: inactive

Q: For `N#Cc1ccccc1C#N`, which outcome is on record?
A: inactive

Q: `CCc1ncc(C)[nH]1` was tested. Which outcome did it give?
A: inactive

Q: For `CCCC[O][Al]([O]CCCC)[O]CCCC`, which outcome is on record?
A: inactive

Q: For `CCOC(=O)CC(C(C)=O)C(C)=O`, which outcome is on record?
A: inactive

Q: `CC(C)OC(=O)C(C(=O)OC(C)C)=C1SC=CS1` was tested. Which outcome did it give?
A: inactive

Q: With `CC(C)(C)OC(=O)c1ccccc1C(=O)O` as the molecule, how does the outcome read?
A: inactive

Q: Which outcome does the source give for `Cc1ccc(O)c([N+](=O)[O-])c1` here?
A: inactive

Q: Which outcome does the source give for `CCc1ccc(CC)cc1` here?
A: inactive

Q: Which outcome does the source give for `CC12CCCC=C1C(=O)OC2=O` (stereo not given) here?
A: inactive

Q: `CCCC(=O)CC` was tested. Which outcome did it give?
A: inactive

Q: How did the outcome turn out when `CCN1CCN(C(=O)N[C@@H](C(=O)N[C@@H]2C(=O)N3C(C(=O)O)=C(CSc4nnnn4C)CS[C@H]23)c2ccc(O)cc2)C(=O)C1=O` was run?
A: inactive

Q: With `C/C=C/C(=O)CCCC` as the molecule, how does the outcome read?
A: inactive

Q: `CC(C)(O)c1ccc(C(C)(C)O)cc1` was tested. Which outcome did it give?
A: inactive

Q: How did the outcome turn out when `Cc1cc(O)c(Cl)cc1C` was run?
A: inactive

Q: For `C[C@@H](CN1CC(=O)NC(=O)C1)N1CC(=O)NC(=O)C1`, which outcome is on record?
A: inactive

Q: `CCCCCCCOC(C)=O` was tested. Which outcome did it give?
A: inactive

Q: `C=CC(C)(CCC=C(C)C)OC(=O)C(C)C` (stereo not given) was tested. Which outcome did it give?
A: inactive

Q: With `O=C(O)CCCCCCCCCC(=O)O` as the molecule, how does the outcome read?
A: inactive

Q: `O=S(=O)(O)c1ccc(Cl)cc1` was tested. Which outcome did it give?
A: inactive

Q: For `O=Cc1ccccc1S(=O)(=O)O`, which outcome is on record?
A: inactive

Q: For `CC(C)(C)C(=O)CCc1ccc(Cl)cc1`, which outcome is on record?
A: inactive

Q: `CCCCC(CC)COC(=O)CC#N` (stereo not given) was tested. Which outcome did it give?
A: inactive

Q: With `COC(=O)c1ccc(NC(C)=O)cc1OC` as the molecule, how does the outcome read?
A: inactive

Q: With `CC(=O)OC/C=C(/C)CCC=C(C)C` as the molecule, how does the outcome read?
A: inactive

Q: How did the outcome turn out when `CC(C)(C)C(=O)CC(=O)C(C)(C)C` was run?
A: inactive

Q: With `CC(O)CCCCn1c(=O)c2c(ncn2C)n(C)c1=O` (stereo not given) as the molecule, how does the outcome read?
A: inactive

Q: With `O=C1CCCc2c(O)cccc21` as the molecule, how does the outcome read?
A: inactive
